Out of some 320,000 compounds screened, about 9,100 (2.8%) were called active. About 3% were inconclusive and are not listed. Calls follow the shape of the dose curve; as a rule, active = well fitted activation curve with a large enough effect; inconclusive = small, poorly fitted or top-dose-only effect; inactive = no such curve, though single readings can be large or run the other way. This excerpt belongs to a sample that is enriched for actives.
Experiment: qHTS Assay for Rab9 Promoter Activators; also: nearly all actives have a fitted effect of over 60% in size
Settings: Huh7 Rab9 promoter-luciferase reporter, luminescence, 24 h; series mostly up to 9.22 µM
Method in brief: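 Cells were plated at 1500 per well in reduced-serum medium with 10% FBS and left 2 h. Compound in DMSO was then added for 24 h at 37 °C. Reporter signal was read by luminescence after 10 min with luciferase detection reagent.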
Potency is read from the fitted curve at half-maximal effect.

Potency, active:
Cc1ccc(NC(=O)Nc2ccccc2)c(Br)c1 1780 nM
CC(=O)NCCc1nc2cc(NC(=O)c3ccccc3)ccc2n1C 3550 nM
Cc1cccc(NC(=O)Nc2ccc3c(c2)OCO3)n1 2240 nM
COC(=O)c1cn(CC(=O)NCc2cccs2)c2ccccc12 3550 nM
NS(=O)(=O)c1ccccc1NC(=O)c1c(O)c2ccccc2[nH]c1=O 447 nM
CCOC(=O)c1cn[nH]c1NC(=S)Nc1ccccc1 1120 nM
Cc1cccc(-c2noc(-c3ccc(F)cc3)n2)c1 224 nM
Cn1c(=O)c(C(=O)Nc2ncccn2)c(O)c2ccccc21 3160 nM
O=[N+]([O-])c1ccc2nc(-c3ccccn3)[nH]c2c1 2510 nM
COc1ccc(-c2cn3ccc(C)cc3n2)cc1 112 nM
O=[N+]([O-])c1cccc(/C=N/Nc2ncc(Br)cn2)c1 2820 nM
O=C(Nc1ccc([N+](=O)[O-])cc1)OCCc1ccccn1 3550 nM
COc1ccccc1OCC(=O)O/N=C(\N)c1ccccn1 3160 nM
O=C(CSc1nc2ccccc2[nH]1)c1cccs1 2000 nM
c1ccc2sc(NN=C3CCCC3)nc2c1 631 nM
N/C(=N\OC(=O)c1ccc2c(c1)OCO2)c1ccc(Br)cc1 3980 nM
Cc1ccc(C(=O)Nc2nnc(-c3cccs3)s2)cc1C 3550 nM
COc1cccc(/C=C/c2ccc3ccccc3n2)c1OC(C)=O 447 nM
O=C(N/N=C/C=C/c1ccco1)c1cccs1 4470 nM
CSc1nc2ccc(NC(=O)c3c(F)cccc3F)cc2s1 3550 nM
Cc1noc(C)c1CCC(=O)N1CCCC(CO)(Cc2ccccc2)C1 (stereo unspecified) 3550 nM
CCN(CC)S(=O)(=O)c1ccc(-c2cn3ccc(C)cc3n2)cc1 2240 nM
O=C(CSC(=S)N1CCOCC1)c1ccccc1 447 nM

Potency, inactive:
Cc1ccc(CNC(=O)CC(NC(=O)c2ccccc2)c2ccccc2)cc1 (stereo unspecified)
CCc1ccc(-c2nn(-c3ccccc3C)cc2C(=O)N2CCN(C3CCS(=O)(=O)C3)CC2)cc1 (stereo unspecified)
O=C(Nc1cc(C(F)(F)F)ccc1Cl)C(=O)N1CCCCC1
Cc1c(Br)c([N+](=O)[O-])nn1CC(=O)N1CCN(Cc2ccccc2)CC1
CCOCc1c(C(=O)N2CCN(Cc3ccc(Br)s3)CC2)oc2ccccc12
O=C(OCc1nnc(-c2ccccc2)o1)c1ccc2c(c1)C(=O)N(CCc1ccccc1)C2=O
Cc1ccc(C)c(NC(=O)C(c2ccccc2)N2CCN(CC(=O)NC3CC3)CC2)c1 (stereo unspecified)
COc1ccc(CNC(=O)COc2ccccc2C(=O)c2cnn(-c3ccccc3)c2)cc1OC
Cc1ccc(S(=O)(=O)Nc2nc(CN3CCOCC3)nc3sc(C)c(C)c23)cc1
CCCCc1ccc(NC(=S)NCCCN2CCOCC2)cc1
COc1cc(OC)cc(-c2nc(=S)n3ccsc3n2)c1
CCN(CC)CCN1C(=O)C(=O)/C(=C(/O)c2ccccc2)C1c1ccccc1F (stereo unspecified)
COc1ccc(C)cc1NC(=O)c1cc(-c2ccccc2)nc2c1cnn2C(C)C
CCCc1ccc(-c2csc(NC(=O)Cc3cccs3)n2)cc1
Cc1ccc(C(=O)Nc2ccc(NC(=O)c3cccs3)cc2)c(C)c1
O=[N+]([O-])c1ccccc1SNc1ccccn1
CCCCCN1CC(O)=C(c2nc(-c3ccc(Cl)cc3)cs2)C1=N
COc1ccccc1-c1nn(Cc2ccccc2)cc1C(=O)N1CCN(c2ncccn2)CC1
Cc1ccc(S(=O)(=O)N2CCC(C(=O)NCC3CCCO3)CC2)cc1 (stereo unspecified)
COc1ccccc1CC(=O)Nc1ccc(F)cc1F
Cc1cc(CO)nn1-c1ccc([N+](=O)[O-])cc1
O=C(Nc1nnc(-c2ccco2)o1)c1ccc(S(=O)(=O)N2CCOCC2)cc1
CN(CCOc1ccccc1)C(=O)c1cc(COc2c(F)cccc2F)on1
COCCn1cnnc1SCC(=O)Nc1cccc(S(=O)(=O)N2CCCCC2)c1
CCn1cnc2scc(-c3ccc(C)c(C)c3)c2c1=O
CC(=O)Oc1ccc(-c2cccc(C(=O)N3CCCCC3)c2)cc1
C/C(=N\NC(=O)c1cccnc1)c1ccc(-c2ccccc2)cc1
Cc1ccc(S(=O)(=O)N(C)CC(=O)NCC(c2ccc(F)cc2)N2CCOCC2)cc1 (stereo unspecified)
O=C(OCC(=O)N1CCCC1)c1ccc(Cl)nc1
CC1(C)NC(=O)N(CC(=O)N2CCN(S(=O)(=O)c3ccccc3F)CC2)C1=O
O=C(COC(=O)c1ccc(Oc2ccccc2)cc1)Nc1nnc(-c2ccccc2)o1
COc1ccc(C(=O)Nc2nc(-c3ccc(S(=O)(=O)N4CCOCC4)cc3)cs2)cc1
COC(=O)c1cc(NS(=O)(=O)c2ccc3c(c2)c(=O)n(C)c(=O)n3C)cc(C(=O)OC)c1
O=C(CSc1nc2ccc([N+](=O)[O-])cc2[nH]1)c1ccc(Cl)cc1
COCCN1CCN(C(=O)c2cc(COc3ccc(F)cc3Cl)on2)CC1
COc1ccc(/C=C(\C#N)C(=O)NCCCn2ccnc2)cc1
Cc1ccc(S(=O)(=O)N2CCN(c3ncnc4ccccc34)CC2)cc1
CCC(C)N(C)C1CCN(C(=S)Nc2ccc(OC)cc2)CC1 (stereo unspecified)
CCN(CC)C(=O)c1nc[nH]c1C(=O)N(C)Cc1ccccc1
CN(Cc1ccccc1)C(=O)CSc1nc2ccccc2[nH]1
CCCn1c(CCNc2nc(-c3ccc(OC)cc3)cs2)nc2ccccc21
O=C(CN1C(=O)c2ccccc2S1(=O)=O)N1CCc2ccccc21
CC(=O)Cn1ncc(N2CCOCC2)c(Br)c1=O
Cc1ccc(C(=O)N/C(=C/c2cccs2)C(=O)NCC2CCCO2)cc1 (stereo unspecified)
CC(C)CN(C(=O)CSc1ncnc2sccc12)C1CCS(=O)(=O)C1 (stereo unspecified)
Cc1ccc(C(=O)CNc2ccc(F)cc2)cc1
CCn1c(=O)c(=O)n(CC)c2cc(N3CCCCC3)c(NC(=O)c3ccc(Cl)cc3)cc21
COc1ccc(-c2nnc3ccc(SCc4ccccc4)nn23)cc1
COc1ccc(S(=O)(=O)N2CCN(CC(=O)N3c4ccccc4CC3C)CC2)cc1OC (stereo unspecified)
C/C(=N\NC(=O)Cc1ccc(Cl)cc1)c1ccccn1
O=C1c2cccc3c([N+](=O)[O-])ccc(c23)C(=O)N1CC1CCCO1 (stereo unspecified)
O=C(CCNS(=O)(=O)c1ccc(Br)cc1)NCC1CCCO1 (stereo unspecified)
CC(C(=O)NC1CCCC1)N1CCN(S(=O)(=O)c2ccccc2Cl)CC1 (stereo unspecified)
O=C(CNc1ccccc1N1CCCC1=O)Nc1cc(Cl)ccc1-n1cncn1
Cc1ccc(-c2nc3c(cnn3-c3ccccc3)c(=O)o2)cc1
COc1cccc(CNC(=O)COC(=O)CN2C(=O)NC3(CCCCC3C)C2=O)c1 (stereo unspecified)
COc1ccc(-c2c(-c3cc(OC)cc(OC)c3)n(C)c3ccc(-c4ccn[nH]4)cc23)cc1
CC1(C)O[C@@H]2[C@H](O1)[C@@H](COS(=O)(=O)O)O[C@H]2n1cnc2c(=O)[nH]cnc21
Cc1nn(C(C)C(=O)N2CCOCC2)c(=O)c2nn(-c3ccccc3)c(C)c12 (stereo unspecified)
Cc1cccc(C)c1OCCN1CCOCC1
O=C(NC(=S)NC1CCCCC1)c1ccc(Cl)cc1
Cc1ccc(C)c(OCc2cc(C(=O)N3CCN(c4cnccn4)CC3)no2)c1
N#Cc1ccc(CN2CCN(CC(=O)Nc3ccccc3C(=O)NC3CC3)CC2)cc1
CC(=O)c1ccc(NC(=O)c2cc(-c3cccs3)on2)cc1
CCOc1ccccc1NC(=O)NC1CCCCCCC1
Cc1ccsc1C(=O)NC1CCCCC1C (stereo unspecified)
CN(C(=O)CC1C(=O)NCCN1Cc1ccc2ccccc2c1)C1CCOCC1 (stereo unspecified)
C=CCN(CC=C)C(=O)CN1C(=O)c2ccccc2C1=O
CC(C)C(=O)Nc1ccc2oc(=O)ccc2c1
Cc1ccc(Nc2ncnc3c2cnn3C)c(C)c1
O=C(c1cc(COc2cccc(C(F)(F)F)c2)on1)N1CCSCC1
Cc1ccccc1Nc1nc(N)nc(COC(=O)CCC(=O)c2ccc(F)cc2)n1
Cc1ccc(S(=O)(=O)Nc2nc3ccccc3s2)cc1[N+](=O)[O-]
O=C(COc1cccc(-n2cnnn2)c1)NCCC1=CCCCC1
CCOc1ccc(S(=O)(=O)NCCC(=O)NCC2CCCO2)cc1 (stereo unspecified)
O=C(Nc1ncccc1O)c1ccc(S(=O)(=O)N2CCCC2)cc1
CC1(NC(=O)CCS(=O)(=O)c2ccc(Cl)cc2)CCS(=O)(=O)C1 (stereo unspecified)
CC1(C)CC(=O)C=C(c2ccc(Cl)c(C(F)(F)F)c2)C1
O=C(CNS(=O)(=O)c1ccc2c(c1)OCCCO2)N1CCN(c2ccc(F)cc2)CC1
COc1ccc(CCNC(=O)COC(=O)Cc2cccc(F)c2)cc1
COc1ccc(NS(=O)(=O)c2ccc3oc(SCC(N)=O)nc3c2)cc1
CCN(CC)S(=O)(=O)c1ccc(N2CCOCC2)c(NC(=O)C(C)Oc2ccc(F)cc2)c1 (stereo unspecified)
CCN(CC(=O)NCCc1ccccc1)S(=O)(=O)c1ccc(C)cc1
CC(=O)O[C@H]1c2ccccc2-c2ccccc2[C@@H]1OC(C)=O
CCOc1cccc2cc(C(=O)OCC(=O)Nc3c(C)cccc3CC)c(=O)oc12
NC(=O)Cc1ccc2c(c1)[nH]c1ccccc12
Cc1ccc(O)c(CNc2nc3ccccc3[nH]2)c1
CCOC(=O)Cc1csc(SCC(=O)Nc2ccc(C)cc2F)n1
